Source: PubChem BioAssay AID651623 (National Center for Advancing Translational Sciences (NCATS), 2012)
Calls of active or inactive are those of the source.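 How the source made its calls: active means inhibition of at least 60% at 114 µM; inconclusive means inhibition from 30% up to below 60% at 114 µM; inactive means inhibition below 30% at 114 µM.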

Each compound was assayed against Ubiquitin carboxyl-terminal hydrolase 8 (Homo sapiens) (UniProt P40818) (assay: Inhibitors of USP1/UAF1: SAR in USP8 diubiquitin SDS-PAGE gel assay). Details: USP8 K63 diubiquitin cleavage; series mostly up to 114 µM.
Chain of Ubiquitin carboxyl-terminal hydrolase 8 (Homo sapiens) (P40818 whole entry, looked up): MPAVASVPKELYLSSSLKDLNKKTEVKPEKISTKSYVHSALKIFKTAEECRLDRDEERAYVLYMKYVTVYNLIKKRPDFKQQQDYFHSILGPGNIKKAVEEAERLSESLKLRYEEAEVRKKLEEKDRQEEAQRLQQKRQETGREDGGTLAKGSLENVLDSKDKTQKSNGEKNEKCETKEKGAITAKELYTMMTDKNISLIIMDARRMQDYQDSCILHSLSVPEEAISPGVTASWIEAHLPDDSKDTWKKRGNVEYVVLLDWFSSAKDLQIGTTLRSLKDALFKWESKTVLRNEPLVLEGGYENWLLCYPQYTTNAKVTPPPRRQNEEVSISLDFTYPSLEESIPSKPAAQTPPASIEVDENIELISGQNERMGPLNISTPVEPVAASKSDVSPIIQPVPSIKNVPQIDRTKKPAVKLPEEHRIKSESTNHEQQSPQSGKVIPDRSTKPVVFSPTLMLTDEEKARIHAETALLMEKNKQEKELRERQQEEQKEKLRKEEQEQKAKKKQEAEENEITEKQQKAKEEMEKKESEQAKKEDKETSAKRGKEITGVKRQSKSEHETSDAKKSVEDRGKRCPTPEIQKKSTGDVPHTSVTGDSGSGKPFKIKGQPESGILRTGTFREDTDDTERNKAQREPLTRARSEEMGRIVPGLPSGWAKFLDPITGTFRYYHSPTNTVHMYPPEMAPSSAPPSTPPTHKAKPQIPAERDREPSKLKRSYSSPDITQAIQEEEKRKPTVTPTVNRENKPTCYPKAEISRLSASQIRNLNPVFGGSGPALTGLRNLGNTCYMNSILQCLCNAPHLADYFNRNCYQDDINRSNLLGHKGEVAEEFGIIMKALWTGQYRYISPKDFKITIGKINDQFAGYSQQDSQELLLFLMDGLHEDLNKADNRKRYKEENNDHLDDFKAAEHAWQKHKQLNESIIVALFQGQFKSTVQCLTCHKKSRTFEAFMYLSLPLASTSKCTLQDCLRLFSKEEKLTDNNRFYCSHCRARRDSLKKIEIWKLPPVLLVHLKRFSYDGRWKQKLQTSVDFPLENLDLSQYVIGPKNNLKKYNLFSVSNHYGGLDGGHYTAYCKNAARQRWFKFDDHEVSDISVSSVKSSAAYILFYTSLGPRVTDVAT
Source text: Deubiquitinating enzymes (DUBs) are a class of enzymes that can cleave isopeptide bond formed between the C-terminal carboxylate of ubiquitin and a lysine side-chain amino group on the target protein. Among them, ubiquitin specific proteases (USPs) constitute the largest DUB family. Human USPs are emerging as promising targets for pharmacological intervention because of their connection to a number of human diseases, including prostate, colon and breast cancer (1, 2), pediatric acute lymphoblastic leukemia (3), and familial cylindromatosis (4). The advantage of inhibiting USPs lies in the potential specificity of therapeutic intervention that can lead to better efficacy and reduce nonspecific side effects. In a collaboration between the University of Delaware and the NIH Chemical Genomics Center, a high-throughput screen assay was developed to screen for USP1/UAF1 inhibitors (5). […]
The inhibition assay contains 80 nM USP8, 2 microM K63 linked diubiquitin, and inhibitors at varied concentrations (0.08 microM - 114 microM). […] The intensity of the individual diubiquitin and monoubiquitin band was quantified using Quantity One 4.3.1 (Biorad, Hercules, CA). The percentage of the conversion was determined and used to calculate the reaction rate. […]

Row | Compound | outcome
1 | Cc1cnc(-c2ccccc2C(C)C)nc1NCc1ccc(-n2ccnn2)cc1 | inactive
